Screen size: about 310,000 compounds; about 14,000 (4.5%) showed an effect of 50% or more. The effect is printed as a negative number. The sample holds strong results, similar compounds and a random draw of the others, so the mix is not that of the screen.
target: human ether-à-go-go-related gene (hERG) potassium channel (human, UniProt Q12809); experiment: primary screen, population patch clamp on CHO cells stably expressing hERG; higher = less effect of the substance
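Also: peak tail current of the secondary pulse compared with the same well before compound.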

Sequence of human ether-à-go-go-related gene (hERG) potassium channel (Q12809 whole entry, looked up): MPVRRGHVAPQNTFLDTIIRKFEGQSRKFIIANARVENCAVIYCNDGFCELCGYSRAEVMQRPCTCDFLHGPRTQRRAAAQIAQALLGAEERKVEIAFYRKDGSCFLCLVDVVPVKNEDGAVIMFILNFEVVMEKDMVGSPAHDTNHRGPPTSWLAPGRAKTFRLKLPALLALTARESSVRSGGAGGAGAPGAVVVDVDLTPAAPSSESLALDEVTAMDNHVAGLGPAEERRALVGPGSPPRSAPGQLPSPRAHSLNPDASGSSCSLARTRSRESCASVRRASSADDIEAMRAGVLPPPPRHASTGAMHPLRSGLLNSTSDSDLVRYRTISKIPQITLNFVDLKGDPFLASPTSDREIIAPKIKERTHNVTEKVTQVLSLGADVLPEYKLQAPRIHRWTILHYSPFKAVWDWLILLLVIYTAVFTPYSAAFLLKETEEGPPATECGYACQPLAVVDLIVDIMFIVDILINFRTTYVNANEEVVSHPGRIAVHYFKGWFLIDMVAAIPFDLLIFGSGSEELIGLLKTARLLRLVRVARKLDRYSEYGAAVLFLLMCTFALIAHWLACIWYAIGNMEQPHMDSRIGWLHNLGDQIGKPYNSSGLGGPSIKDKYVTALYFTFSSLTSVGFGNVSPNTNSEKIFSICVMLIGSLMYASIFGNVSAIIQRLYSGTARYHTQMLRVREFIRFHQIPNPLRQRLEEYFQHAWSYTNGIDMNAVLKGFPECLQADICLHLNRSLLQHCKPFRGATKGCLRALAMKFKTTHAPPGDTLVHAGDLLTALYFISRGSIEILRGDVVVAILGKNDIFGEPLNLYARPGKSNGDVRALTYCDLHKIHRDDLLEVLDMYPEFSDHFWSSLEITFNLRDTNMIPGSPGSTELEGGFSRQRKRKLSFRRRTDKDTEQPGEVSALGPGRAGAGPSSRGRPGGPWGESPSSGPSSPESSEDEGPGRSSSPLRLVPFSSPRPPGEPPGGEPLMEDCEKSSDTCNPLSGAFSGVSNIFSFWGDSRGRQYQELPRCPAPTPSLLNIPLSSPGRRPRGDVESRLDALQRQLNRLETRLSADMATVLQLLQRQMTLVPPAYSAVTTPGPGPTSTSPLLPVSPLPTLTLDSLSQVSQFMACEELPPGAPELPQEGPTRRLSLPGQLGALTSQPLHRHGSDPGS

Compound | hERG current change (%, negative = inhibition) at 10uM [%]
COC(=O)CCCn1nc(NC(=O)COc2ccc(F)cc2)cc1C | -5.47
COc1ccc2nc(N3CCCC3)[nH]c2c1.Cl | -15.7
OCCC1CN(Cc2ccc(-n3cccn3)cc2)CCN1Cc1ccccc1 (stereo not drawn) | -59.8
CCOC(=O)c1cc(S(=O)(=O)NCCc2ccccc2)cn1C | 2.98
COc1ccc(CCN(C)C2CCCN(C(=O)c3ccnn3C)C2)cc1OC (stereo not drawn) | -21.1
O=C(Cc1ccccc1)Nc1ccc(SC(F)F)cc1 | -29.7
CCc1ccc(NC(=O)Cn2c(=O)n(CCC(=O)NC3CCN(Cc4ccccc4)CC3)c(=O)c3ccccc32)cc1 | 1.83
CCCN1CCc2c(sc(NC(=O)CCS(=O)(=O)c3ccccc3)c2C(=O)OC)C1.Cl | -67
COc1ccc(OC)c(CCNC(=O)c2ccc3c(=O)[nH]c4c(C(=O)NC(C)C)sc(=S)n4c3c2)c1 | 21.2
CCS(=O)(=O)NC(C)C(c1cccs1)N1CCN(c2ccc(F)cc2)CC1 (stereo not drawn) | -8.13
Cc1cccc(C)c1Nc1c(-c2ccc(N3CCOCC3)cc2)nc2ncccn12 | -19
O=S(=O)(Nc1ccc(-c2nnc(SCc3ccc(Cl)cc3)o2)cc1)c1ccccc1 | 17.8
CCOc1ccc(CCNc2nc3c(c(=O)n(C)c(=O)n3C)n2CC)cc1OCC | 3.1
Cc1occc1C(=O)N1CCN(c2ccc([N+](=O)[O-])cc2)CC1 | -77.7
COC/C=C/C1=CC2=CC(=O)C(C)(OC(=O)c3cnc4ccccc4n3)C(=O)C2=CN1CCOC (stereo not drawn) | 13.3
O=c1cccc2n1CC1CC2CN(c2ncnc3c2cnn3-c2ccc(Cl)cc2)C1 (stereo not drawn) | -62.1
CS(=O)(=O)Nc1ccc(C2=NN(C(=O)c3ccco3)C(c3ccccc3F)C2)cc1 (stereo not drawn) | -78.2
COc1cc(CCC(=O)N2CCN(c3ncccn3)CC2)cc(OC)c1OC | 11.8
O=C(Nc1ccnn1C1CCN(Cc2cc(Cl)ccc2O)CC1)c1cccnc1 | -9.31
Cc1cc(Cl)c(S(=O)(=O)NCc2ccncc2)cc1OCC(N)=O | 1.62
O=C(/C=C/c1ccccc1)NCCN1CCOCC1 | 20.6
Cc1nn(Cc2ccccc2)c(C)c1NC(=O)Cn1nc([N+](=O)[O-])c(Cl)c1C | -10.4

Compound | hERG current change (%, negative = inhibition) at 10uM [%]
CCOC(=O)c1c(C)[nH]c(C=O)c1Cc1cccc(Cl)c1 | 6.47
COc1ccc(-n2c(=O)n(Cc3ccccc3)c(=O)c3[nH]cnc32)cc1 | -17.1
CC(=O)N1c2c(cc(Br)cc2S(=O)(=O)NCc2ccc(C)cc2)CC1C (stereo not drawn) | -59.5
CCCCNC(=O)c1onc(CSc2ccc(Cl)cc2)c1C(=O)NCCCC | -20.5
COC(=O)c1ccc(NC(=O)CSCc2ccccc2)cc1 | -13.8
Cc1ccc(CSCC(=O)N(C)CC(=O)Nc2cccc(F)c2)cc1 | -17.5
CC(C)Cc1ccc(CN2CCCC(NC(=O)c3ccnn3C)C2)cc1 (stereo not drawn) | -68.7
CC(=O)Nc1ccc(NC(=O)CN(C)S(=O)(=O)c2ccc3nc(C)sc3c2)cc1 | 25.7
COC(=O)c1c(C)c2c(C)cc3ccccn3c-2c1C(=O)OC | -4.02
CCO[C@@H]1OC(C(=O)N2CCN(Cc3ccc4c(c3)OCO4)CC2)=C[C@H](C2CCCCC2)[C@H]1CCCO | -17.8
CCOc1ccc(S(=O)(=O)N2CCC(C(=O)NCc3ccccc3CN3CCCC3)CC2)cc1 | -64.3
COCCn1nnnc1C(c1ccc(OC)cc1OC)N1CCN(c2ccccc2F)CC1.Cl (stereo not drawn) | -9.23
COc1cc2c(cc1OC)C(c1cc(OC)c(OC)cc1[N+](=O)[O-])N(C(C)=O)CC2 (stereo not drawn) | 26
COCCN(CC(=O)Nc1cccc(C)c1C)C(=O)c1ccc2ccccc2n1 | -0.121
Cc1cccnc1NC(=O)C1CCN(S(=O)(=O)c2cccs2)CC1 | -6.07
Cc1ccc(NC(=O)/C(=C\c2cccnc2)NC(=O)c2ccco2)cc1 | -28.5
Cc1ccc(CC(=O)O/N=C(\N)Cc2ccc([N+](=O)[O-])cc2)cc1 | 0.827
COc1ccc(/C=N/NC(=O)C(C)n2nnc3ccccc32)cc1OC (stereo not drawn) | 2.4
CC(=O)Nc1ccc(S(=O)(=O)N2CCN(S(=O)(=O)c3ccccc3)CC2)cc1 | 11.7
COCCCNC(=O)CCc1nnc2ccc(N3CCC(C)CC3)nn12 | 10.9
Cc1ccc(-n2c3nc(=O)[nH]c(=O)c-3cc3cc([N+](=O)[O-])ccc32)cc1C | -26.9
CCc1cc(C(=O)NNC(=O)CCN2CCN(c3ccccc3)CC2)sc1C | 11.8

Compound | hERG current change (%, negative = inhibition) at 10uM [%]
Cc1ccc(Nc2nc(C(=O)NCc3ccco3)cs2)cc1 | -13.5
O=C(NC1CCCc2ccccc21)c1ccccc1 (stereo not drawn) | 3.92
C=CCN1C(=O)NC(=O)C(CCc2ccncc2)(CCc2ccncc2)C1=O | -41.8
CCOc1ccc(-n2c(C)nc3cc(C(=O)NCC4CCCO4)ccc32)cc1 (stereo not drawn) | -15.2
Cc1c(C(=O)NCCCN2CCOCC2)sc2nc(-c3ccccc3)cn12 | -48.5
CCOc1ccc(OCC)c(NC(=O)C2CCN(c3nn4c(=O)cc(C)nc4s3)CC2)c1 | -30.5
CN(C)CCN=Cc1c(O)n(Cc2ccc3c(c2)OCO3)c(=O)c2ccccc12 | -13.8
CC(C)(C)NC(=O)c1cnn2c1NC(c1ccc(F)cc1)CC2C(F)(F)F (stereo not drawn) | 2.13
CCOC(=O)C1CCN(C/C=C/c2ccccc2[N+](=O)[O-])CC1 | -70.2
CC(=O)N1CCC2(CC1)C/C(=N\NC(=S)Nc1ccccc1F)c1cc(O)ccc1O2 | -69
O=C(CSc1ccccn1)N1CCN(c2ncc(C(F)(F)F)cc2Cl)CC1 | -63.9
CCOC(=O)C1(Cc2ccccc2)CCCN(Cc2ccncc2)C1 (stereo not drawn) | -17.4
COc1ccc(NS(=O)(=O)c2ccc(C)c(C(=O)NC3CCN(Cc4ccccc4)CC3)c2)cc1 | -51.1
Cc1c(CNCCCc2ccccc2)c(C(=O)O)c(C)n1Cc1ccccc1 | 4.03
O=C1c2ccc(-c3ccc4c(c3)C(=O)N(CCO)C4=O)cc2C(=O)N1CCO | 14.6
COc1ccc([N+](=O)[O-])cc1NC(=O)CSCc1ccccc1C | -7.85
c1ccc(-c2nn3nnnc3c3ccccc23)cc1 | -71.8
CC(Oc1cccc(Cl)c1)C(=O)Nc1ccccc1N1CCCC1 (stereo not drawn) | -15.3
Cc1cccc2c1-c1sc(C(=O)NCCCN3CCC(C)CC3)cc1CO2 | -77.6
Cc1c(C(=O)Nc2cc(S(=O)(=O)N3CCOCC3)ccc2N2CCN(C)CC2)oc2ccccc12 | -10.8
Cc1ccc(CNC(=O)C2CC3Cn4c(nc5ccccc54)C3N2C)o1 (stereo not drawn) | -0.36
Cc1cc2sc3ccccc3c(=O)c2c(C)c1O | 21.6

From PMC4336329 (PLoS ONE, 2015)
